One experiment deals with Albumin (Bos taurus) (UniProt P02769). Description: compounds binding labelled BSA control protein – biochemical, small-molecule microarray, Alexa647 label, 635/667 nm fluorescence, artefact control for SMM control protein annotation, profiling panel (AID 1118).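 Further: score merges 667 nm emission intensity and signal-to-noise per printed compound spot.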 The note with it: BSA-A647 binding, fluorescence 635 nm, higher = more signal.
Experiment [1] is described as follows: probe aXIP binding to arrayed compounds – biochemical, NeuroSMM set, 635/667 nm fluorescence, primary screen (AID 1119).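 Further: probe is the protein aXip251-270 applied at 1 µg/mL to compound-printed slides; binding of probe to printed compounds measured as 667 nm fluorescence plus signal to noise.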 Conditions: small-molecule microarray, higher = more signal, called active from +8 up or from −8 down.
Experiment [2] in a line: probe aNOTCH3 binding on compound microarray – biochemical, small-molecule microarray, 635/667 nm fluorescence, primary screen (AID 1120).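 Further: probe is a biotin-tagged antibody raised against NOTCH3 rather than NOTCH3 protein; score merges spot fluorescence near 667 nm with spot signal to noise.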 Conditions: higher = more signal.
Experiment [3] can be described thus: probe aNOTCH2 binding on compound microarray – biochemical, small-molecule microarray, 635/667 nm fluorescence, primary screen (AID 1121).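 Further: score merges feature fluorescence read at 667 nm with its signal to noise.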 The note with it: higher = more signal.
Experiment [4] deals with Carbonic anhydrase 2 (Homo sapiens) (UniProt P00918). Description: compounds binding carbonic anhydrase 2 – biochemical, small-molecule microarray, Alexa647-labelled CAII, profiling panel (AID 1122). The note with it: CAII-A647 binding fluorescence, higher = more signal.
Experiment [5] in a line: COS7 lysate on small-molecule microarray, probe aHis, 635 nm (AID 1123).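 Further: z-score combines 667nm fluorescence intensity with signal-to-noise per printed compound spot.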 Conditions: COS7 cell lysate, fluorescence, higher = more signal.
The nature of experiment [6]: probe aLAP1 signal on lysate-treated microarray – cell lysate, small-molecule microarray, COS7 lysate, primary screen (AID 1124).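 Further: lysate comes from COS7 cells expressing LAP1 and is applied at 0.3 µg/mL; score merges spot fluorescence near 667 nm with signal-to-noise over triplicate slides.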 The note with it: probe aLAP1, fluorescence, higher = more signal.
For the next experiment, the system named is Sam68 (KHDRBS1). Description: compounds binding KHDRBS1 protein – biochemical, small-molecule microarray, 635 nm fluorescence, primary screen (AID 1125).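 Further: score merges 667 nm channel intensity with signal to noise over triplicate slides.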 The note with it: higher = more signal.
The subject of experiment [7] is Chordin-like protein 2 (CHRDL2). Description: compounds binding chordin-like 2 – biochemical, small-molecule microarray, 635 nm fluorescence, primary screen (AID 1126).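 Further: printed compound slides probed with Chrdl2 protein at 4 µg/mL for 1 h at 4 C; score merges 667 nm emission intensity with signal to noise over three replicate slides.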 Conditions: fluorescence 635 nm, higher = more signal.
The target of experiment [8] is Concanavalin-A (Canavalia ensiformis) (UniProt P02866). Description: compounds binding concanavalin A lectin – biochemical, small-molecule microarray, Alexa647 label, 635 nm, artefact control for SMM control protein annotation, primary screen (AID 1127).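 Further: z combines 667 nm emission intensity with signal-to-noise across three replicate slides.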 Conditions: ConA-A647 binding fluorescence, higher = more signal.
Concanavalin-A (Canavalia ensiformis), sequence (P02866 whole entry, looked up): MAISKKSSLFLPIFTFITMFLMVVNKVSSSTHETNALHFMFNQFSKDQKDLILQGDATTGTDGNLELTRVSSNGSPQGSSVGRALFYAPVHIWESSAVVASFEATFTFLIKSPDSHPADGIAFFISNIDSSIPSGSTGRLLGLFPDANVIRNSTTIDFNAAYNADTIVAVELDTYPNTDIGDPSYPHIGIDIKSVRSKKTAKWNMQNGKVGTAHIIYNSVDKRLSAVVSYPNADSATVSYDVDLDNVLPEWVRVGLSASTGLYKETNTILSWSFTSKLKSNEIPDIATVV
A short description of experiment [9]: compounds binding Alexa647 anti-His antibody – biochemical, small-molecule microarray, 635 nm fluorescence, artefact control for SMM control protein annotation, primary screen (AID 1128).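 Further: score merges feature fluorescence with signal-to-noise for each printed compound spot.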 Conditions: higher = more signal.
Experiment [10] has as its system Human papillomavirus type 1a E7 protein (residues 1-88). The experiment is described as follows: HPV1a E7 small-molecule binders, primary screen, biochemical, small-molecule microarray, residues 1-88, 635 nm (AID 1129). The note with it: small-molecule microarray binding, fluorescence 635 nm; higher = more signal.
Experiment [11] deals with Focal adhesion kinase 1 (Homo sapiens) (UniProt Q05397). The experiment is described as follows: PTK2 protein binding on printed compound slides – biochemical, small-molecule microarray, 635/667 nm fluorescence, BSA, DTT, primary screen (AID 1130).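 Further: composite of spot emission at 667 nm and signal to noise over triplicate slides.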 The note with it: 635 nm fluorescence, higher = more signal.
Focal adhesion kinase 1 (Homo sapiens), sequence (Q05397 whole entry, looked up): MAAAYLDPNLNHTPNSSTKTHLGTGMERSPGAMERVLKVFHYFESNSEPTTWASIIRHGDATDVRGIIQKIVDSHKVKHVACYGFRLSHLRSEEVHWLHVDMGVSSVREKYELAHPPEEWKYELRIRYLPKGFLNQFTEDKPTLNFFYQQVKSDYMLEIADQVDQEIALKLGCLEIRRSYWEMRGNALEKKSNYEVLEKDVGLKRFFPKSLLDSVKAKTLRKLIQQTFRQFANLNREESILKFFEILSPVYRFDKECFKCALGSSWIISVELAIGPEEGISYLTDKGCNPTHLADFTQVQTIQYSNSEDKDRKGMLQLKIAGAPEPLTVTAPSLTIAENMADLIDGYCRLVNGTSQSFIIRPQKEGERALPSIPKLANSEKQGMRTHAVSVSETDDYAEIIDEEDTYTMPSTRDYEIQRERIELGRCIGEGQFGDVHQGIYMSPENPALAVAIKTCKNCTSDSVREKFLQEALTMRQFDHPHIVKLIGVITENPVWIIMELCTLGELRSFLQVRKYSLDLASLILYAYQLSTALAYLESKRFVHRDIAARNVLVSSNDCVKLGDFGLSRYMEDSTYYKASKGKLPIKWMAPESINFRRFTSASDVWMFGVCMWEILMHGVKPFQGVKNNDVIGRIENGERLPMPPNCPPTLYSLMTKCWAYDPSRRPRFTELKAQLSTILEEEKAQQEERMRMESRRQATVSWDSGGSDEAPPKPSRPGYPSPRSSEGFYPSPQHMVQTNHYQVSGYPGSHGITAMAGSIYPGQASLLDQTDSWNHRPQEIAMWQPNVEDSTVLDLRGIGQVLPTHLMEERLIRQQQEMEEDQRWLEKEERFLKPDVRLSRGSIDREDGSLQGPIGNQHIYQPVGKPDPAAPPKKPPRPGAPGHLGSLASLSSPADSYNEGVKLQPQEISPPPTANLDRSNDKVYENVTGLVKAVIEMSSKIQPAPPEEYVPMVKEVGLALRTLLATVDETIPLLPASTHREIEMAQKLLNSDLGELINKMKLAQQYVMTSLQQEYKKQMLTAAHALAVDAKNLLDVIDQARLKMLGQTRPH
In experiment [12] the test system is Fibrinogen (Alexa647-labelled). Description: Alexa647-fibrinogen binding to printed small molecules – biochemical, small-molecule microarray, 635/667 nm fluorescence, artefact control for SMM control-protein annotation, profiling panel (AID 1131).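 Further: z-score merges 667 nm fluorescence with per-spot signal-to-noise over triplicate slides.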 The note with it: fibrinogen-A647 binding fluorescence, higher = more signal.
For experiment [13], the target named is Follistatin (Homo sapiens) (UniProt P19883). The experiment is described as follows: FST protein binding to printed compounds – biochemical, small-molecule microarray, 635/667 nm fluorescence, primary screen (AID 1132). The note with it: 635 nm fluorescence, higher = more signal.
Follistatin (Homo sapiens), sequence (P19883 whole entry, looked up): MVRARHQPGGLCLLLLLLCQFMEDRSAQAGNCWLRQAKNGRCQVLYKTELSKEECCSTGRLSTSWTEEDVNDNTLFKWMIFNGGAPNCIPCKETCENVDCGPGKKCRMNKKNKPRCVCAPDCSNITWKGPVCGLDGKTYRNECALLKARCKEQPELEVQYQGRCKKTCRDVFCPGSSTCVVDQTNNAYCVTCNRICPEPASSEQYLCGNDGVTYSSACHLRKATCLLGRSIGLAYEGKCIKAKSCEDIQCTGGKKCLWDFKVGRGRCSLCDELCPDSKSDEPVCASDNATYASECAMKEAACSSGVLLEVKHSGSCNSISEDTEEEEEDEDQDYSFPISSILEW
The target of experiment [14] is Fibroblast growth factor 2 (Homo sapiens) (UniProt P09038). The experiment is described as follows: basic fibroblast growth factor binding to printed compounds – biochemical, small-molecule microarray, 635/667 nm fluorescence, primary screen (AID 1133). Conditions: FGF2, fluorescence 635/667, higher = more signal.
Fibroblast growth factor 2 (Homo sapiens), sequence (P09038 whole entry, looked up): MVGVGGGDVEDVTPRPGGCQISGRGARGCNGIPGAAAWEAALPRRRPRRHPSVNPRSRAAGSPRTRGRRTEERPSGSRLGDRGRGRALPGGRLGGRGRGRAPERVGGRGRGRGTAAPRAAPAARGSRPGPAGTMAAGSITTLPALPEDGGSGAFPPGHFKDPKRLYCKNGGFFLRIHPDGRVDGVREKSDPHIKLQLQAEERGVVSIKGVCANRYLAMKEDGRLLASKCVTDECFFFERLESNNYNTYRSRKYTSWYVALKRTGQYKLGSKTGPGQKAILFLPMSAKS
Experiment [15] can be described thus: JC-1 mitochondrial potential readout, lung cancer cells – cell-based, A549, JC-1 fluorescence, basal, 24 h, 100 nL, profiling panel (AID 1138).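 Further: A549 lung adenocarcinoma cells under basal conditions with no added stimulus; test concentration not given here.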 Conditions: higher = more signal.
In another experiment the test system is Lefty1. Description: Lefty1 protein binding to printed compounds – biochemical, small-molecule microarray, 635/667 nm fluorescence, primary screen (AID 1139). The note with it: fluorescence 635/667, higher = more signal.
Experiment [16] relates to wheat germ agglutinin (Triticum aestivum), Alexa647-labelled. Description: Alexa647-WGA lectin binding to printed small molecules – biochemical, small-molecule microarray, 635/667 nm fluorescence, artefact control for SMM control-protein annotation, profiling panel (AID 1140).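 Further: score merges 667 nm feature emission with signal to noise over triplicate slides.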 The note with it: WGA-A647 binding, 635 nm fluorescence, higher = more signal.
Experiment [17] has as its target Luciferin 4-monooxygenase (Photinus pyralis) (UniProt P08659). Description: inhibition of purified Photinus pyralis luciferase – biochemical, luminescence, purified enzyme, 2006 set, primary screen (AID 1141).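 Further: cell-free assay with purified firefly luciferase at 100 ng per well in PBS; test concentration not given here.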 The note with it: purified firefly luciferase, SteadyGlo luminescence, 30 min; higher = more signal, called active from +8 up or from −8 down.

Activity calls are given as the source filed them.

Albumin (Bos taurus), sequence (P02769 whole entry, looked up): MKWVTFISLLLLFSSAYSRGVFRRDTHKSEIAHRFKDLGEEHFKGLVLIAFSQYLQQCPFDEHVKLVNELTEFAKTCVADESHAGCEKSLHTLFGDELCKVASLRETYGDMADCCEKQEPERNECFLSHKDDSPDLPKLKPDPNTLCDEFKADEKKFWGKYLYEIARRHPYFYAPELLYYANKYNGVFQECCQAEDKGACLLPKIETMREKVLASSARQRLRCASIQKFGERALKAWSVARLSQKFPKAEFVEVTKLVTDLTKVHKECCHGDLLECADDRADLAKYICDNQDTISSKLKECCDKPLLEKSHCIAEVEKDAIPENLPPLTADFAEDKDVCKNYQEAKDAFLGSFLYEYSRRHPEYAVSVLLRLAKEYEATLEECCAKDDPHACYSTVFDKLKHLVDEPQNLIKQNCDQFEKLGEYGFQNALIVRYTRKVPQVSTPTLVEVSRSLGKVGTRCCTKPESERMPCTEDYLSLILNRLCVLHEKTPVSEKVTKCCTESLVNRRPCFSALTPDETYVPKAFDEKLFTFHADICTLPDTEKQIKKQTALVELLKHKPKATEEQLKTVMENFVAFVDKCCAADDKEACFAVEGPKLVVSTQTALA
Luciferin 4-monooxygenase (Photinus pyralis), sequence (P08659 whole entry, looked up): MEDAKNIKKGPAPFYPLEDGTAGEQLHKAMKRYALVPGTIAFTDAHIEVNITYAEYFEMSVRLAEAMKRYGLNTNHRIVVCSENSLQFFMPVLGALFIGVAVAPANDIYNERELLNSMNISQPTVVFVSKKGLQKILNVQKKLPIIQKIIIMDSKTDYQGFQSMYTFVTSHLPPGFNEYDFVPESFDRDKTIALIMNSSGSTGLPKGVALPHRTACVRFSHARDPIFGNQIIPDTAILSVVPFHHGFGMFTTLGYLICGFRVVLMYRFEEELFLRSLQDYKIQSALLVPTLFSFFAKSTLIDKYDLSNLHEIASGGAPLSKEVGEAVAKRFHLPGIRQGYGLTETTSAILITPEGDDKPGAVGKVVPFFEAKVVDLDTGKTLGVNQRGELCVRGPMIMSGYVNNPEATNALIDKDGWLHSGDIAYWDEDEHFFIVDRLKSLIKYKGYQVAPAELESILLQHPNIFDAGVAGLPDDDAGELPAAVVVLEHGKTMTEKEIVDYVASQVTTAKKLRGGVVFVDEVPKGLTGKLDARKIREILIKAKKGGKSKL

Regarding `COC(=O)[C@@]1(Cc2ccc(OC)cc2)[C@H]2c3cc(C(=O)N4CCCC4)n(Cc4ccc(C(F)(F)F)nc4)c3C[C@H]2CN1C(=O)c1ccccc1`, the composite z-score in the experiment with Albumin (Bos taurus) was found to be 0.948; in experiment [2], 0.361; in experiment [3], 0.0224; in experiment [4], 0.737; in [5] it was 0.297; in [6], 0.511. In addition, the composite z-score was 0.524 in the experiment on Sam68 (KHDRBS1); -0.249 in [7]; -0.308 in [8]; 1.4 in [9]; 1.22 in experiment [10]; 1.14 in experiment [11]. For the same molecule, the composite z-score in experiment [12] was 0.683; in [13] it was 0.0995; in experiment [14] it was -0.342; in the experiment on Lefty1 it was 0.087; in experiment [16], 0.902. Further, the composite Z-score in experiment [1] is -0.325 (inactive). The z-score is 0.939 in [15] and -7.63 (inactive) in [17].
In the case of `COc1ccc([Si](C)(C)[C@@H]2[C@@H](CC(=O)N(CCO)Cc3ccccc3)O[C@]3(C(=O)N(Cc4ccc(I)cc4)c4ccccc43)[C@H]2C)cc1`, the composite z-score with Albumin (Bos taurus) was -0.596; in [2], 0.456; in experiment [3], 0.02; in [4] it was 0.414; in experiment [5], 0.568; in [6] it was 0.965. In addition, the composite z-score with Sam68 (KHDRBS1) came to 0.793; in experiment [7], 1.36; in experiment [8], 0.817; in [9], 1.9; in experiment [10] it was 0.32; in experiment [11], 0.385. Besides, the composite z-score was 0.391 in experiment [12]; 1.49 in experiment [13]; 1.66 in [14]; 1.53 with Lefty1; -0.0349 in experiment [16]. The composite Z-score in [1] is 0.317 (inactive). In addition, the z-score in experiment [15] is -0.472; in [17] it was 0.249 (inactive).
Consider `O=C1[C@@H]2[C@@H](CC(COc3ccccc3)=C([C@H](O)CCc3ccccc3)[C@@H]2CO)C(=O)N1Cc1ccccc1`, for which the composite z-score with Albumin (Bos taurus) is 0.574; in experiment [2], 0.15; in [3] it was -0.148; in experiment [4], 0.42; in experiment [5], 1.05; in experiment [6], 0.424. In addition, the composite z-score in the experiment with Sam68 (KHDRBS1) turned out to be 0.582; in [7], 0.249; in experiment [8], 0.929; in [9] it was 1.71; in experiment [10], 0.332; in [11], 1.2. Moreover, the composite z-score in experiment [12] was 0.724; in experiment [13] it was 0.561; in experiment [14], 0.175; with Lefty1, 0.715; in experiment [16], 0.124. Moreover, the composite Z-score in experiment [1] was 0.356 (inactive). The z-score in experiment [15] was 2.07; in experiment [17], -0.172 (inactive).
As to `CC[C@@H]1C=C(C(=O)O)[C@H](c2ccc(OC)cc2)N1S(=O)(=O)c1ccc(C)cc1`, the composite z-score is 0.493 with Albumin (Bos taurus); -0.061 in [2]; -0.173 in experiment [3]; 0.852 in [4]; 2.55 in experiment [5]; -0.388 in experiment [6]. For the same molecule, the composite z-score with Sam68 (KHDRBS1) was -0.815; in experiment [7], -0.377; in [8], -0.0828; in experiment [9] it was -0.0418; in experiment [10], 0.521; in experiment [11] it was 0.359. Further, the composite z-score in [12] was -0.342; in experiment [13], -0.055; in experiment [14] it was -0.477; with Lefty1, 0.112; in experiment [16] it was 0.164. The composite Z-score in [1] is 0.112 (inactive). Further, the results for the z-score in [15] and in experiment [17] were 0.0749 and 1.04 (inactive), respectively.
For the molecule `COC(=O)[C@@]1(Cc2ccc(OC)cc2)[C@H]2c3cc(C(=O)N(C)C)[nH]c3C[C@H]2CN1C(=O)c1ccccc1`, the composite z-score with Albumin (Bos taurus) was 0.0277; in experiment [2] it was -0.0477; in experiment [3] it was 0.013; in experiment [4] it was 0.742; in [5], 0.1; in [6] it was -0.106. Also, the composite z-score in the experiment on Sam68 (KHDRBS1) was -1.13; in [7] it was -0.372; in experiment [8] it was 0.0575; in [9], 0.279; in experiment [10], -0.154; in [11] it was 0.0999. The composite z-score in experiment [12] was 0.804; in experiment [13] it was -0.205; in experiment [14], -0.738; in the experiment on Lefty1, -0.275; in [16] it was 0.895. For the same molecule, in experiment [1], the composite Z-score is 0.184 (inactive). The z-score in [15] was 0.638; in experiment [17] it was 0.0806 (inactive).

For the origin of these results see PubChem BioAssay.
